Reference: the supplement of paper PMC8728848
This excerpt belongs to a sample that is enriched for the strongest signals.

Tests used:
Assay in all cases: glycan array binding signal (z-score within array); higher = stronger binding
Settings in all cases: glycan notation: IUPAC condensed, linker removed
[1] = target: Fuc(a1-2)Gal(b1-3)GalNAc
In short: (§1)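 Columns mapping to the same glycan were averaged after glycan names were converted to IUPAC-condensed notation. The data come from 3228 arrays in the Consortium for Functional Glycomics database, limited to those with an available protein sequence. Binding is reported as a within-array Z-score averaged across arrays of one protein sequence and across linkers.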

[2] = target: Fuc(a1-2)Gal(b1-3)GalNAc(b1-3)Gal
In short: as §1

[3] = target: Fuc(a1-2)Gal(b1-3)GlcNAc(b1-3)[Fuc(a1-3)[Gal(b1-4)]GlcNAc(b1-6)]Gal(b1-4)Glc
In short: as §1

[4] = target: Fuc(a1-2)Gal(b1-4)GlcNAc(b1-3)Gal(b1-4)GlcNAc(b1-3)Gal(b1-4)GlcNAc
In short: as §1

[5] = target: Fuc(a1-2)Gal6S(b1-4)Glc
In short: as §1

[6] = target: Gal(a1-3)Gal(b1-3)[Fuc(a1-4)]GlcNAc(b1-2)Man(a1-3)[Gal(a1-3)Gal(b1-3)[Fuc(a1-4)]GlcNAc(b1-2)Man(a1-6)]Man(b1-4)GlcNAc(b1-4)GlcNAc
In short: as §1

[7] = target: Gal(b1-3)Gal(b1-4)GlcNAc(b1-2)Man(a1-3)[Gal(b1-3)Gal(b1-4)GlcNAc(b1-2)Man(a1-6)]Man(b1-4)GlcNAc(b1-4)GlcNAc
In short: as §1

[8] = target: Gal(b1-3)GalNAc(b1-3)Gal(a1-4)Gal(b1-4)Glc
In short: as §1

[9] = target: Gal(b1-3)GalNAc(b1-4)Gal(b1-4)Glc
In short: as §1

[10] = target: Gal(b1-4)GlcNAc(a1-6)Gal(b1-4)GlcNAc
In short: as §1

[11] = target: Gal(b1-4)GlcNAc(b1-2)Man(a1-3)Man(b1-4)GlcNAc(b1-4)GlcNAc
In short: as §1

[12] = target: Gal(b1-4)GlcNAc(b1-2)[Gal(b1-4)GlcNAc(b1-4)]Man(a1-3)[Gal(b1-4)GlcNAc(b1-2)Man(a1-6)]Man(b1-4)GlcNAc(b1-4)GlcNAc
In short: as §1

[13] = target: Gal(b1-4)GlcNAc(b1-2)[Gal(b1-4)GlcNAc(b1-4)]Man(a1-3)[Gal(b1-4)GlcNAc(b1-2)[Gal(b1-4)GlcNAc(b1-6)]Man(a1-6)]Man(b1-4)GlcNAc(b1-4)GlcNAc
In short: as §1

[14] = target: Gal3S(b1-3)GlcNAc
In short: as §1

[15] = target: Gal3S(b1-4)GlcNAc6S
In short: as §1

[16] = target: Gal3S(b1-4)[Fuc(a1-3)]Glc6S
In short: as §1

[17] = target: GalNAc(a1-3)GalNAc
In short: as §1

[18] = target: Glc(b1-6)Glc
In short: as §1

[19] = target: GlcA(b1-3)GlcNAc
In short: as §1

[20] = target: GlcNAc(a1-4)Gal(b1-4)GlcNAc(b1-3)Gal(b1-4)Glc
In short: as §1

[21] = target: GlcNAc(b1-6)GalNAc
In short: as §1

[22] = target: Neu5Ac(a2-3)Gal(b1-3)GalNAc6S
In short: as §1

[23] = target: Neu5Ac(a2-3)Gal(b1-3)GlcNAc(b1-3)Gal(b1-4)GlcNAc
In short: as §1

[24] = target: Neu5Ac(a2-3)Gal(b1-3)GlcNAc6S
In short: as §1

[25] = target: Neu5Ac(a2-3)Gal(b1-4)GlcNAc(b1-2)Man(a1-3)[GlcNAc(b1-2)Man(b1-4)GlcNAc(b1-2)Man(a1-6)]Man(b1-4)GlcNAc(b1-4)GlcNAc
In short: as §1

[26] = target: Neu5Ac(a2-3)Gal(b1-4)[Fuc(a1-3)]GlcNAc(b1-6)[Gal(b1-3)]GalNAc
In short: as §1

[27] = target: Neu5Ac(a2-3)Gal6S(b1-4)[Fuc(a1-3)]GlcNAc
In short: as §1

[28] = target: Neu5Ac(a2-3)GalNAc(b1-4)GlcNAc
In short: as §1

[29] = target: Neu5Ac(a2-3)[GalNAc(b1-4)]Gal(b1-4)Glc
In short: as §1

[30] = target: Neu5Ac(a2-6)Gal
In short: as §1

[31] = target: Neu5Ac(a2-6)Gal(b1-4)GlcNAc(b1-3)Gal(b1-3)GlcNAc
In short: as §1

[32] = target: Neu5Ac(a2-6)Gal(b1-4)GlcNAc6S
In short: as §1

[33] = target: Neu5Ac(a2-8)Neu5Ac(a2-8)Neu5Ac
In short: as §1

[34] = target: Neu5Ac9Ac(a2-6)Gal(b1-4)GlcNAc
In short: as §1

B1: Gal 1 (Canis lupus) (protein)
chain: MACGLVASNLSLKPGQCLRVQCEVVPEAKSFVLNLGKDGDNLCLHFNPRFEAHGDVNTIVCNSKDGGAWGEELRESAFPFQPGTVTEVCISFDQADLTIKLPDGYTFKFPNRLNLEAISYLAADGDMKIKCLAFD
- glycan array binding signal (z-score) [1]: -0.289
- glycan array binding signal (z-score) [2]: -0.33
- glycan array binding signal (z-score) [3]: 0.066
- glycan array binding signal (z-score) [4]: 0.432
- glycan array binding signal (z-score) [5]: -0.234
- glycan array binding signal (z-score) [6]: -0.274
- glycan array binding signal (z-score) [7]: 6.47
- glycan array binding signal (z-score) [8]: -0.328
- glycan array binding signal (z-score) [9]: -0.297
- glycan array binding signal (z-score) [10]: 2.97
- glycan array binding signal (z-score) [11]: 1.75
- glycan array binding signal (z-score) [12]: 5.5
- glycan array binding signal (z-score) [13]: 6.78
- glycan array binding signal (z-score) [14]: 3.33
- glycan array binding signal (z-score) [15]: 4.69
- glycan array binding signal (z-score) [16]: -0.286
- glycan array binding signal (z-score) [17]: -0.323
- glycan array binding signal (z-score) [18]: -0.343
- glycan array binding signal (z-score) [19]: -0.294
- glycan array binding signal (z-score) [20]: -0.318
- glycan array binding signal (z-score) [21]: -0.33
- glycan array binding signal (z-score) [22]: -0.333
- glycan array binding signal (z-score) [23]: 1.66
- glycan array binding signal (z-score) [24]: -0.31
- glycan array binding signal (z-score) [25]: 3.31
- glycan array binding signal (z-score) [26]: -0.244
- glycan array binding signal (z-score) [27]: -0.322
- glycan array binding signal (z-score) [28]: -0.307
- glycan array binding signal (z-score) [29]: -0.292
- glycan array binding signal (z-score) [30]: -0.257
- glycan array binding signal (z-score) [31]: -0.32
- glycan array binding signal (z-score) [32]: -0.332
- glycan array binding signal (z-score) [33]: -0.324
- glycan array binding signal (z-score) [34]: -0.303
